Data reported in PubChem BioAssay.
Records with an inconclusive call do not appear. Calls of active or inactive are those of the source.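 The calls were made as follows, unless noted: active = growth inhibition above 25% in both replicates, a cutoff set 3 SD above the mean; inconclusive = above 25% in only one replicate; inactive = the rest.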

How the values were obtained:
[1] = reducers of endogenous Her2 protein level, primary screen, SKBR3 breast tumor cells, AlphaScreen, ATP viability (AID 461;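 active = Her2 level under about 52% in both replicate screens, with viability over 70% of control, limit read from the data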;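 as to Her2 level: lower value means less Her2 protein in the cells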;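 as to viability: percent of carrier control wells set as 100% viability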); settings: 18-24 h, measured here: SKBR3 viability, ATP luminescence, at 10 µM
[2] = target: Receptor tyrosine-protein kinase erbB-2 (Homo sapiens) (UniProt P04626); experiment: as above; settings: 18-24 h, at 10 µM, stronger effect = lower value
Receptor tyrosine-protein kinase erbB-2 (Homo sapiens), sequence (P04626 whole entry, looked up): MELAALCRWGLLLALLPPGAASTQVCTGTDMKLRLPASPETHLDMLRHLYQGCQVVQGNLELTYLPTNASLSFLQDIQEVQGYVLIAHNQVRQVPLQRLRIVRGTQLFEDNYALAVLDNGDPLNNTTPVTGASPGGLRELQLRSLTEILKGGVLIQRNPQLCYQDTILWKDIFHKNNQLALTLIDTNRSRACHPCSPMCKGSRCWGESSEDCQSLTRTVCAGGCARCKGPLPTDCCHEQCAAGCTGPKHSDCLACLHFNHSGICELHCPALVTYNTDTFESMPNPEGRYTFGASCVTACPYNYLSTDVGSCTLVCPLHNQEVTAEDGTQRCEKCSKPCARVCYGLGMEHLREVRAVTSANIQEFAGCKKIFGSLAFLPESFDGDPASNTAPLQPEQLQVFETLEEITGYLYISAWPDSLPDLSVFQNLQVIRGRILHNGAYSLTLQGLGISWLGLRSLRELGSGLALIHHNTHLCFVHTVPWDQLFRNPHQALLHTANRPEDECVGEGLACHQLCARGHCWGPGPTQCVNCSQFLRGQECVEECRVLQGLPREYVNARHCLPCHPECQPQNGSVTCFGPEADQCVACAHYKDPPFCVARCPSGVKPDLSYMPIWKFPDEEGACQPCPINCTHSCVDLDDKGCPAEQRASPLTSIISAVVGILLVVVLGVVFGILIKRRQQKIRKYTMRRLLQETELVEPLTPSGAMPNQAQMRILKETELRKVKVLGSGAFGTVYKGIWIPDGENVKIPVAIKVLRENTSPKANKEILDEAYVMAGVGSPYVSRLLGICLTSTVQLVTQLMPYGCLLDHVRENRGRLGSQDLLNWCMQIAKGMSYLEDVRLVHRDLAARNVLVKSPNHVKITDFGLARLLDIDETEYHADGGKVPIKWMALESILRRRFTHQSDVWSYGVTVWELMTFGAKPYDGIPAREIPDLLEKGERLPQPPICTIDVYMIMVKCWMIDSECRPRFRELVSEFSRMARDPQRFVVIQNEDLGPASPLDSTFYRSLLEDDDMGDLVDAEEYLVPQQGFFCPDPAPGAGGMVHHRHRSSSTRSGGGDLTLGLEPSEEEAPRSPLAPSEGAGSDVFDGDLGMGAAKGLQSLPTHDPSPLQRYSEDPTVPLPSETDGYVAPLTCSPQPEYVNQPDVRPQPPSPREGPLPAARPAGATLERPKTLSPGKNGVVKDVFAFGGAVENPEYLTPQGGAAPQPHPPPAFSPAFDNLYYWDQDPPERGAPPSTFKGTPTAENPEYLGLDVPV

[3] = SK-BR-3 cell growth inhibitors, pilot screen, 24 h, human (AID 572;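 active = viability at or below 10% of carrier control in both of two separate runs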;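 also: compound exposure lasted between 18 and 24 h rather than exactly 24 h; 100% = carrier-treated control wells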); settings: SK-BR-3 viability, CellTiter-Glo luminescence, at 10 µM, stronger effect = lower value
[4] = HUVEC growth inhibition – cell-based, human, primary screen (AID 575;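 active = viability at or below 30% in both replicate assays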;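 also: 100% = median of untreated cell wells with 0.1% DMSO on each plate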); settings: HUVEC proliferation, CellTiter-Glo luminescence, 72 h; at 10 µM; stronger effect = lower value
[5] = growth inhibitors of H69AR lung tumor, primary screen, human, duplicate replicates (AID 580;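 active = viability at or under a set limit in both replicates, limit being median viability minus 3 SD, cut at about 48% in these data, passing the limit was not always enough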;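 also: 100% = mean luminescence of untreated wells and 0% = no signal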); settings: H69AR lung tumor cells viability, ATP luminescence, 72 h; at 10 µM; stronger effect = lower value
[6] = reversal of MRP1-mediated doxorubicin resistance, pilot screen, H69AR cells, doxorubicin co-treatment (AID 601;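 active = viability loss from added drug above about 55%, and viability with drug at most 40%, in both replicates, limit read from the data, passing the limit was not always enough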); settings: CellTiter-Glo, 72 h, at 10 µM; for differential viability (reversal): stronger effect = higher value
[7] = 384-well plate pilot, post-Golgi transport modulator project, inhibition of yeast transport mutant growth (AID 636; in the data active = inhibition above about 31%); settings: absorbance 615 nm, about 18 h, stronger effect = higher value
[8] = growth suppression of yeast trafficking mutant, preliminary HTS, modulators of trafficking downstream of Golgi apparatus project, 1536-format plate, OD 615 nm (AID 637; in the data active = inhibition above about 30%); settings: yeast transport mutant growth, absorbance 615 nm, 18 h; stronger effect = higher value
[9] = OD615 S. cerevisiae growth inhibition, permissive medium, pilot counter-assay, permissive growth control for S. cerevisiae lifespan shortening project (AID 705); settings: OD615, 24 h, at 10 µM, stronger effect = higher value
[10] = Restrictive medium S. cerevisiae growth inhibition, OD615, pilot screen of yeast lifespan reduction project, restrictive growth control (AID 706;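 active = growth inhibition above a set limit, 3 SD over mean compound inhibition, in both replicates, cut at about 43% in these data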;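 also: modified DeaD lifespan yeast strain shifted to restrictive glucose medium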); settings: OD615, 48 h, at 10 µM, stronger effect = higher value
[11] = viability gain of MRP-1-high H69AR cells under doxorubicin, pilot screen, MRP-1 activator project, CellTiter-Glo, duplicate (AID 807;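 active = viability increase at or above a cutoff of the median across tested compounds plus 3 SD, cut at about 8.5% in these data, passing the limit was not always enough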;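 also: compound pretreatment 18-22 h then 72 h combined with doxorubicin; 0% = doxorubicin alone and 100% = vehicle without doxorubicin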); settings: H69AR viability with doxorubicin, CellTiter-Glo luminescence; at 10 µM; stronger effect = higher value
[12] = growth suppression of beta-catenin knockout HCT116, pilot screen, human colon tumor cells (AID 823;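 active = cell viability at or below a set limit in both duplicate runs, the limit being the all-compound median minus 4 SD, cut at about 23% in these data, passing the limit was not always enough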;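 also: 0% = wells killed by 20 µM Hyamine and 100% = untreated DMSO cell wells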); settings: CellTiter-Glo, 60 h, at 10 µM, stronger effect = lower value
[13] = growth suppression of PTEN-deleted HCT116, pilot screen, cell-based, HCT116 clonal line, CellTiter-Glo (AID 824;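 active = viability at or below 27.92% in each of two runs, the all-compound median minus 4 SD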;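 also: 0% = 20 µM Hyamine control and 100% = vehicle cell control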); settings: 60 h, at 10 µM, stronger effect = lower value
[14] = inhibitors of the yeast RAM network, pilot screen, dse1pr::URA3 reporter, 5-FOA selection (AID 869;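 active = inhibition over a set limit, the all-compound mean plus 3 SD, in both replicate runs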;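 also: 0% = DMSO wells with no growth and 100% = 10 µM 1-NA-PP1 with full growth; RAM network block rescues cells from 5-FOA so hits raise OD615 growth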); settings: S. cerevisiae dse1pr::URA3 5-FOA growth, OD615, 2 d; at 10 µM; stronger effect = higher value; strain carries analog-sensitive mutant Cbk1 kinase
[15] = RAM signaling pathway blockade in yeast – S. cerevisiae, Pdr1DBD-CYC8 efflux-inhibited sensitized strain, primary screen (AID 1298;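 active = RAM network inhibition above 8.4% in each of two replicates, 3 SD over the compound average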;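 also: 0% = DMSO untreated cells without growth and 100% = 10 µM 1-NA-PP1 full growth; higher means more yeast growth rescued from 5-FOA killing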); settings: S. cerevisiae cbk1-as DSE1-URA3 strain, 5-FOA growth OD615, 2 d; at 50 µM; stronger effect = higher value
[16] = H69AR cells + 2 uM doxorubicin, measured here: viability with 2 uM doxorubicin, stronger effect = lower value
[17] = H69AR cells, compound alone cytotoxicity

Cc1c(NC(=O)c2ccc(CN3CCc4ccccc4C3)cc2)c(=O)n(-c2ccccc2)n1C
94.3%: viability [6, 16]
95%: viability [1]
98.8%: viability [6, 17]
inactive: Her2 level [2] 109% | viability [3] 95% | viability [4] 94.3% | viability [5] 98.8% | differential viability (reversal) ([6]; H69AR cells + 2 uM doxorubicin) 4.51% | inhibition [7] -5.64% | inhibition [8] -4.83% | growth inhibition [9] -4.14% | growth inhibition [10] -6.79% | viability increase [11] 0.51% | viability [12] 79.6% | viability [13] 84.4% | inhibition [14] 0.845% | RAM network inhibition [15] 5.97%

COc1cccc(CNC(=O)Cn2c(=O)oc3ccccc32)c1OC
110%: viability [1]
92.3%: viability [6, 17]
92.2%: viability [6, 16]
inactive: Her2 level [2] 99% | viability [3] 110% | viability [4] 89.8% | viability [5] 92.3% | differential viability (reversal) ([6]; H69AR cells + 2 uM doxorubicin) 0.115% | inhibition [7] -6.27% | inhibition [8] -0.67% | growth inhibition [9] -9.48% | growth inhibition [10] -12.4% | viability increase [11] -0.35% | viability [12] 104% | viability [13] 91% | inhibition [14] 0.75% | RAM network inhibition [15] -0.26%

Cc1ccc2oc(=O)c3cnn(CC(=O)N4CCCc5ccccc54)c3c2c1
60.9%: viability [6, 16]
inactive: Her2 level [2] 98.5% | viability [3] 100% | viability [4] 89.8% | viability [5] 74.8% | differential viability (reversal) ([6]; H69AR cells + 2 uM doxorubicin) 13.9% | inhibition [7] -2.67% | inhibition [8] -0.82% | growth inhibition [9] -12.4% | growth inhibition [10] -5.59% | viability increase [11] -3.17% | viability [12] 91.3% | viability [13] 82.3% | inhibition [14] 3.85% | RAM network inhibition [15] 6.86%
74.8%: viability [6, 17]
100%: viability [1]

COc1ccc(C(C)N2CC34C=CC(O3)C(C(=O)OCC(C)C)C4C2=O)cc1 (stereo not drawn)
81.9%: viability [6, 16]
inactive: Her2 level [2] 89.5% | viability [3] 103% | viability [4] 97.2% | viability [5] 85.1% | differential viability (reversal) ([6]; H69AR cells + 2 uM doxorubicin) 3.22% | inhibition [7] -4.27% | inhibition [8] -2.33% | growth inhibition [9] -0.88% | growth inhibition [10] -7.06% | viability increase [11] -2.51% | viability [12] 103% | viability [13] 88.5% | inhibition [14] 1.82% | RAM network inhibition [15] 4.69%
85.1%: viability [6, 17]
103%: viability [1]

CCCSC1=C(C#N)C(c2cc(OC)ccc2OC)CC(=O)N1 (stereo not drawn)
93%: viability [1]
89.1%: viability [6, 17]
83.1%: viability [6, 16]
inactive: Her2 level [2] 92% | viability [3] 93% | viability [4] 98.3% | viability [5] 89.1% | differential viability (reversal) ([6]; H69AR cells + 2 uM doxorubicin) 5.96% | inhibition [7] -4.4% | inhibition [8] -0.33% | growth inhibition [9] -0.855% | growth inhibition [10] -3.12% | viability increase [11] -0.44% | viability [12] 92.5% | viability [13] 92.9% | inhibition [14] 1.42% | RAM network inhibition [15] 0.78%

Cn1c(NC(=O)c2ccccc2NC(=O)C(C)(C)C)nc2ccccc21
77.5%: viability [6, 16]
95%: viability [1]
inactive: Her2 level [2] 116% | viability [3] 95% | viability [4] 62.8% | viability [5] 60.6% | differential viability (reversal) ([6]; H69AR cells + 2 uM doxorubicin) -16.9% | inhibition [7] -1.73% | inhibition [8] 2.33% | growth inhibition [9] 3.42% | growth inhibition [10] 8.1% | viability increase [11] -2.36% | viability [12] 47.1% | viability [13] 55.1% | inhibition [14] -0.01% | RAM network inhibition [15] 1.74%
60.6%: viability [6, 17]

c1ccc(C(Cc2nc(-c3ccccn3)no2)c2ccccc2)cc1
inactive: Her2 level [2] 94% | viability [3] 96% | viability [4] 92.8% | viability [5] 95.2% | differential viability (reversal) ([6]; H69AR cells + 2 uM doxorubicin) -11.8% | inhibition [7] -4.03% | inhibition [8] 1.8% | growth inhibition [9] -9.91% | growth inhibition [10] 12.9% | viability increase [11] -2.01% | viability [12] 89.7% | viability [13] 82.5% | inhibition [14] 1.98% | RAM network inhibition [15] 6.08%
96%: viability [1]
95.2%: viability [6, 17]
107%: viability [6, 16]

CCOC(=O)C(CC)n1nc(C)n2c(cc3sccc32)c1=O (stereo not drawn)
84.2%: viability [6, 16]
114%: viability [1]
inactive: Her2 level [2] 102% | viability [3] 114% | viability [4] 110% | viability [5] 85.1% | differential viability (reversal) ([6]; H69AR cells + 2 uM doxorubicin) 0.895% | inhibition [7] -5.87% | inhibition [8] 1% | growth inhibition [9] -5.97% | growth inhibition [10] 1.69% | viability increase [11] -2.34% | viability [12] 99.8% | viability [13] 95.2% | inhibition [14] -1.04% | RAM network inhibition [15] 2.14%
85.1%: viability [6, 17]

NC(=O)CN1C(=O)C(O)(CC(=O)c2ccccc2O)c2ccccc21 (stereo not drawn)
97%: viability [6, 16]
inactive: Her2 level [2] 95.5% | viability [3] 92.5% | viability [4] 92.1% | viability [5] 91.8% | differential viability (reversal) ([6]; H69AR cells + 2 uM doxorubicin) -5.2% | inhibition [7] -2.67% | inhibition [8] -1.17% | growth inhibition [9] 1.61% | growth inhibition [10] -10.4% | viability increase [11] -2.93% | viability [12] 94.8% | viability [13] 93.9% | inhibition [14] 1.52% | RAM network inhibition [15] 2.98%
92.5%: viability [1]
91.8%: viability [6, 17]
